Screening results from PubChem.
In the library only some 3.8% were active in any assay of this set; here they are far more common.
Y pestis TopoI: blocks Yersinia pestis topoisomerase I activity; actives 0.064% (n = 360,000); activity, % at 10 µM; Y. pestis Topo-I cleavage product accumulation, plate reader; in the data active means activity above about 50%, passing the limit was not always enough
PrPC surface inh: cell surface PrPC inhibition, primary TR-FRET screen; TR-FRET read-out; inhibition, % at 13.8 µM; actives 0.43% (n = 370,000); AID 720596; in the data active means inhibition above about 24%; further: 0% = median of the test wells and 100% = reference compound wells
PrP 5UTR inh: suppresses PrP 5' UTR mRNA reporter expression | cell-based PrP 5' UTR mRNA reporter, plate reader | inhibition, % (test concentration not listed) | actives 0.35% (n = 340,000) | AID 488862; in the data active means inhibition above about 52%; further: 0 = median of the neutral control wells
FBA Mtb inh: inhibits M. tuberculosis FBA enzyme | P9WQA3 | purified M. tuberculosis FBA, fluorescence read-out | inhibition, % at 1 µM | actives 2.3% (n = 360,000);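 further: 0% = vehicle and 100% = reference inhibitor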
Target sequence (P9WQA3 whole entry, looked up): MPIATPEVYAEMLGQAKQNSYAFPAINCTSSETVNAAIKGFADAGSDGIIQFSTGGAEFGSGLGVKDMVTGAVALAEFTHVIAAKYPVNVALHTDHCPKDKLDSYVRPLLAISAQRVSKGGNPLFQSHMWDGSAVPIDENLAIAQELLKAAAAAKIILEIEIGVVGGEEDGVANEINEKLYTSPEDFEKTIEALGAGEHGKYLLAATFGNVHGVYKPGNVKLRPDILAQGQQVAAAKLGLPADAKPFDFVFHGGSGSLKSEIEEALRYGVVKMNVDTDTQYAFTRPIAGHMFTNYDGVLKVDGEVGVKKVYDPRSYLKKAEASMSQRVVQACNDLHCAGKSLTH
GDH-TPI counter-1: GDH-TPI coupled enzyme inhibition counter-screen; GDH-TPI coupled enzyme counterscreen, NADH absorbance; inhibition, % at 4.8 µM; actives 1.2% (n = 360,000); AID 588335; in the data active means inhibition above about 30%;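 further: 0% = DMSO wells and 100% = wells lacking the enzyme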
Mtb hypoxia rep: reduces hypoxia-regulated biosensor signal in M. tuberculosis; M. tuberculosis hypoxia-regulated fluorescent reporter, fluorescence; actives 0.1% (n = 300,000); fluorescence inhibition, % (concentration not given with the values); in the data active means fluorescence inhibition mostly above about 23%, no sharp cut-off; inactive means mostly below about 17%
Mtb FBA confirm: confirmation of M. tuberculosis fructose-bisphosphate aldolase inhibitors. shares compounds with FBA Mtb inh. purified M. tuberculosis FBA, fluorescence read-out. inhibition, % at 1 µM. actives 78% (n = 5,600);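 further: 0% = vehicle wells and 100% = reference inhibitor wells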
GDH-TPI counter-2: GDH-TPI inhibition counter-screen for FBA inhibitors. inhibition, % at 1 µM. actives 81% (n = 5,600). shares compounds with FBA Mtb inh. AID 652141. GDH-TPI coupled enzyme counterscreen, fluorescence; in the data active means inhibition above about 10%
GDH-TPI DR: counter-screen for M. tuberculosis FBA inhibitors: GDH-TPI dose response. GDH-TPI coupled enzyme assay, fluorescence, artifact counterscreen. shares compounds with FBA Mtb inh. actives 79% (n = 170). IC50, µM; call rule not given here
The depositor's hits bear a star; . = no result shown; + = active, no number. Unless noted, no stated cut-off is given here; in the data, active means inhibition above about 27%; inactive means the rest.

SMILES | Y pestis TopoI | PrPC surface inh | PrP 5UTR inh | FBA Mtb inh | GDH-TPI counter-1 | Mtb hypoxia rep | Mtb FBA confirm | GDH-TPI counter-2 | others
Cc1cc2nnc(SC(C)C)n2c2ccccc12 | 16 | -4 | -4 | 28* | 15 | 15 | 130* | 103*
Cc1oc(C)c(C(=O)Nc2ccc(CC(=O)O)cc2)c1C(=O)Nc1ccc(CC(=O)O)cc1 | -4 | 6 | -10 | 48* | -3 | . | 13 | -5 | GDH-TPI DR=>10
C=C1CCN(C(CC(C)C)C(=O)NCCC(C)C)S(=O)(=O)c2ccccc21 (stereo unspecified) | . | . | . | . | . | -3 | . | .
CC(C)(C)OC(=O)NCCCCC(NC(=O)c1nc[nH]c1C(=O)N1CCc2ccccc2C1)C(=O)OC(C)(C)C (stereo unspecified) | . | . | . | . | . | 9 | . | .
O=C(NN=C/C=C/c1cccc([N+](=O)[O-])c1)C(O)c1ccccc1 (stereo unspecified) | . | . | . | . | . | 11 | . | .
N=c1oc2cc(O)ccc2cc1C(=O)Nc1ccc(Cl)cc1 | -12 | 0 | -44 | 103* | 10 | 10 | + | +
O=S(=O)(NN=C/C=C/c1ccccc1)c1ccc(Cl)cc1 | . | . | . | . | . | -4 | . | .
CCOc1cc(S(=O)(=O)N2CCN(S(=O)(=O)CC)CC2)c(OCC)cc1-n1cnnn1 | -10 | 6 | -12 | 9 | 1 | 1 | . | .
N#CC1N(Cc2ccccc2)C(=O)C2CC3C=CC21O3 (stereo unspecified) | . | . | . | . | . | 3 | . | .
CC1CN(C(C)CO)C(=O)c2cccc(NC(=O)C3CCCCC3)c2OC1CN(C)Cc1ccc(C(=O)Nc2ccccc2N)cc1 (stereo unspecified) | . | . | . | . | . | 17 | . | .
COC(=O)C1=CN(C(C)c2ccccc2)C=C(C(=O)OC)C1c1cc(OC)c(OC)c(OC)c1 (stereo unspecified) | 13 | 1 | -11 | 71* | 13 | -13 | 52* | 48*
C#CCOCCOCCOCCNc1nc(N2CCN(C(=O)C(CCC(=O)O)n3cc(C(N)C(C)CC)nn3)CC2)nc(N2CCN(C(=O)C(C(C)CC)n3cc(C(N)CO)nn3)CC2)n1 (stereo unspecified) | . | . | . | . | . | -3 | . | .
CCC(=O)Nc1nnc(-c2cccs2)s1 | -11 | 1 | -8 | 27* | 0 | 13 | 0 | -4
O=C(NCCc1cn2cccnc2n1)C1CCC(=O)N(Cc2ccccc2F)C1 (stereo unspecified) | 9 | 8 | . | 94* | 6 | . | 60* | 39*
CSc1nsc(SC)c1CO | 2 | 3 | -11 | 39* | -7 | -2 | 2 | -8
COc1ccc(NC(=O)c2ccco2)cn1 | 2 | -1 | -31 | -1 | -3 | -1 | . | .
Cn1c(=O)c2cc3ccccc3nc2n(C)c1=O | 3 | -4 | -10 | 36* | 13 | -7 | 59* | 51*
Cc1cc(OC(C)C(=O)NCCCN2CCOCC2)c2c(C)c(C)c(=O)oc2c1 (stereo unspecified) | 3 | -4 | -7 | 64* | 9 | 13 | 168* | 181*
COc1ccc(CNC(=O)c2cc(=O)c3cc(C)ccc3o2)cc1 | 6 | -3 | -16 | 0 | 4 | 7 | . | .
Cc1cccc(OCCn2cc(C=NNC(=O)c3ccncc3)c3ccccc32)c1 | . | . | . | . | . | 15 | . | .
N#CCCn1cc(C(=O)O)c(-c2cccs2)n1 | 11 | -3 | -11 | 0 | 2 | -13 | . | .
CCCCN1CCC2C=CCC(C(=O)N3CCOCC3)C2C1=O (stereo unspecified) | . | . | . | . | . | 14 | . | .
CC(C)(C)c1csc(NC(=O)c2ccccc2O)n1 | -3 | 0 | -48 | 37* | 23 | 8 | 43* | 36*
COc1cccc(OCC(=O)NNC(=O)c2ccc3ccccc3c2O)c1 | -7 | -1 | 3 | 29* | 12 | 2 | + | +
CCN1CCN(C(=O)c2ccc3c(c2)N(Cc2ccc(C)cc2)CCS3)CC1 | 24 | -6 | 13 | 26 | 7 | -1 | . | .
